# From PubChem BioAssay
# HT1080 IDH1KD tx: kills HT-1080 cells with IDH1 knockdown | 2% of 360,000 active | Potency, µM (top dose mostly 46.1 µM), for inactives: top-dose activity, negative = toxicity, usual class: cytotoxic | HT-1080 IDH1 knockdown viability, ATP luminescence, 48 h;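 further: potency means the concentration at half of the fitted maximal effect; 0% = DMSO wells and -100% = cell-free medium wells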
#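 Knockdown cells (IDH1KD HT-1080) received compounds 2 h after plating at 750 cells/well and were kept 48 h at 37 °C in 5% FBS RPMI. A CellTiter-Glo luminescence read gave % activity for curve fitting.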
# HT1080-NT tox: kills 2HG-producing HT-1080-NT fibrosarcoma cells; 1.6% of 360,000 active; HT-1080-NT fibrosarcoma viability, CellTiter-Glo ATP luminescence, 48 h; Potency, µM (highest dose often 46.1 µM), without a hit: top-dose activity, negative = less viability, most hits filed as cytotoxic;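 further: NT is the 2HG producing partner of a matched IDH1 knockdown line; potency means the concentration at half of the fitted maximal effect; 0% = DMSO-treated cells and -100% = media-only wells without cells; nearly all actives have a fitted effect of over 55% in size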
#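 HT-1080-NT; 750 cells/well; 5% FBS RPMI; 48 h compound, 37 degrees C; CellTiter-Glo luminescence; curve fitting and curve-class assignment.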
# IL-1B inflam inh: inhibitors of inflammasome signaling (IL-1 beta secretion) | THP-1 LPS/ATP IL-1B secretion, AlphaLISA, 16 h; hits give low values | activity change, % at 57.5 µM | 4.7% of 360,000 active; in the data active means activity change below about -50%; inconclusive means mostly about -30% to -49%
#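 THP-1 cells pretreated 1 hr with compounds (up to 57.5 uM final), then stimulated with LPS (250 ng/mL final) plus ATP (1.25 mM final); secreted IL-1B measured by AlphaLISA after 16 hr, decreased signal indicating inhibition.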
# TDP1 cell CPT: growth inhibition of DT40 Tdp1-/-;hTDP1 cells with camptothecin (screen for TDP1 inhibitors). chicken DT40 Tdp1-/-;hTDP1 cells + 20 nM CPT, ATP luminescence, 48 h. Potency, µM (titrated, usually from 46.2 µM), for inactives: at the top dose activity change, negative = growth inhibition, usual class: inhibitors. 12% of 420,000 active. AID 686979; further: potency means the concentration at half of the fitted maximal effect; nearly all actives have a fitted effect of over 55% in size
#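 Chicken DT40 Tdp1-/- cells stably complemented with human TDP1 were seeded at 400 cells/well in medium containing 20 nM camptothecin, exposed to pin-transferred compounds, and grown at 37 °C for at least 48 hr. Viability was read as ATP luminescence.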
# DT40 TDP1 no CPT: qHTS for Inhibitors of human tyrosyl-DNA phosphodiesterase 1 (TDP1): qHTS in cells in absence of CPT. DT40 Tdp1-/- hTDP1 cells, no CPT, ATP luminescence, 48 h. 15% of 420,000 active. AID 686978, 2013. Potency, µM (doses to about 46.2 µM), for the others: top-dose activity change, negative = growth inhibition, actives largely listed as inhibitors; further: potency means the concentration at half of the fitted maximal effect; nearly all actives have a fitted effect of over 55% in size
#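 Chicken DT40 Tdp1-/- cells stably complemented with human TDP1 were seeded at 400 cells/well with DMSO in place of 20 nM camptothecin. After compound pinning, cells grew at least 48 hr at 37 °C; viability read by CellTiter-Glo luminescence.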
# The depositor's hits bear a star; ? = inconclusive; nt = no result given; [ ] = dose if it differs, or a comment. Only some compounds are listed: those with a hit (about 19% of all), similar ones and a draw of the others. Unless noted, the call rests on the fitted dose curve; in most records, active means well fitted curve in the direction sought with a large enough effect; inconclusive means small, poorly fitted or top-dose-only effect, or another doubt; inactive means no such curve, though single readings can be large; an effect the other way counts as inactive or inconclusive. Unless noted, on the % scale 0 is the no-effect control and ±100 the full control effect.
SMILES,HT1080 IDH1KD tx,HT1080-NT tox,IL-1B inflam inh,TDP1 cell CPT,DT40 TDP1 no CPT
C[C@H](NC(=O)c1ccccc1Cl)C(=O)OCC(=O)N1CC2(C)CC1CC(C)(C)C2 (stereo partly specified),2.6%,2.4%,11.3,0.9%,27.3%
CCN(CC)C(=O)c1cccc(-c2csc(C(C)(O)c3ccc(F)c(F)c3)n2)c1 (stereo unspecified),?,?,-7.5,?,20.6µM*
O=C(OCc1cccc(Cl)c1)c1cc(S(=O)(=O)N2CCCCC2)ccc1N1CCOCC1,-20.8%,-14.3%,0.0,16.4µM*,29.1µM*
COc1ccc(CC(=O)NCC(=O)NC(Cc2ccccc2)C(=O)O)cc1 (stereo unspecified),-4.3%,19.1%,-1.5,-3.8%,-0.7%
CC(NC(=O)/C=C/c1ccc(Br)cc1)c1ccc(Cl)cc1 (stereo unspecified),14.5%,-9.3%,12.2,?,?
CCCNC(=O)c1onc(CSc2nc3ccccc3[nH]2)c1C(=O)NCCC,12.9%,15.2%,16.5,3.2%,-30.0%
O=C(NCCCCc1ccccc1)c1ccc(Br)cc1,0.5%,6.8%,-9.0,?,?
Cc1cc(N2CCOCC2)nc2ccc(NC(=O)CCC(=O)N3CCN(c4ccccc4)CC3)cc12,0.0%,5.2%,14.0,?,?
O=C(COc1ccc(Cl)cc1)NNC(=O)C(=O)NC1CCCCC1,12.5%,5.7%,-2.1,-1.3%,-3.1%
Cc1nc([N+](=O)[O-])cn1CC(=O)c1ccc2c(c1)OCCCO2,nt,nt,nt,-29.6%,?
COc1ccc(-c2cc(=O)oc3cc(O)ccc23)cc1,?,-24.8%,17.1,?,7.31µM*
CC(C)(C=O)C1=CC(=O)c2ccccc2C1=O,13µM*,-29.3%,-102.5*,0.184µM*,0.411µM*
COC(=O)c1ccc(/C=C2/SC(=S)N(CCCC(=O)Nc3ccccn3)C2=O)cc1,?,-10.7%,3.7,20.6µM*,20.6µM*
CC(CNC(=O)CN1C(=O)NC2(CCOc3ccccc32)C1=O)c1ccccc1 (stereo unspecified),8.8%,0.4%[9.24 µM],-2.1,14.6µM*,?
Cc1cc(C)nc(N2CCC(C(=O)N3CCN(c4cc(Cl)ccc4C)CC3)CC2)n1,?,?,-14.8,?,18.4µM*
Cc1ccc(/C=N/NC(=O)c2cccs2)s1,1.0%,-1.3%,-4.1,-20.4%,-7.9%
Cc1cc(C(=O)NNC(=O)c2ccc(C(F)(F)F)cc2)no1,15.2%,0.1%,nt,3.8%,-13.7%
CC(=O)c1c(N2CCCCC2)nc(=O)n(-c2ccccc2)c1C,-1.6%,2.3%,9.1,-3.6%,-2.8%
COc1ccccc1Cc1c(-c2cccc(Cl)c2)nc2ccc(Cl)cn12,?,?,2.0,23.1µM*,18.4µM*
Cc1cc(N2CCN(Cc3ccccc3)CC2)n2nc(C)c(-c3ccccc3)c2n1,12.6%,18.6%,1.7,14.6µM*,18.4µM*
COc1ccc(C2SCCN2C(=S)Nc2cccc(Cl)c2)cc1 (stereo unspecified),-5.9%,-16.0%,-25.8,?,16.4µM*
Cc1oc(-c2ccccc2)nc1C(=O)N1CCN(c2ccc(F)cc2)CC1,-1.9%,1.7%,23.3,?,?
COc1cccc(NC(=O)C2CCCN(S(C)(=O)=O)C2)c1 (stereo unspecified),-2.4%,-1.0%,4.6,5.3%,-19.7%
CCCCNC(=O)C1(C)CCCCN1Cc1ccc(OCc2ccccc2)cc1 (stereo unspecified),?,?,-24.9,20.6µM*,20.6µM*
Cc1c(/C=C/C(=O)c2cccs2)cnn1C,-4.2%,-11.3%,-22.9,16.4µM*,?
SMILES,HT1080 IDH1KD tx,HT1080-NT tox,IL-1B inflam inh,TDP1 cell CPT,DT40 TDP1 no CPT
COC(=O)c1ccc(N2CCOCC2)c(NC(=O)c2ccco2)c1,9.0%,-15.4%,11.3,-10.4%,-15.3%
C#CCN1C(=O)C(O)(CC(=O)/C=C/c2ccco2)c2ccccc21 (stereo unspecified),-7.8%,-2.2%,5.5,5.8µM*,3.66µM*
CC1=Nc2cc(C(=O)NCC3CCCO3)ccc2Sc2ccc(C)cc21 (stereo unspecified),?,7.9%,5.6,0.581µM*,0.92µM*
Cc1ccc(C)c(N(C)C(=O)c2cc3c(=O)[nH]c4ccc(C)cc4c3s2)c1,6.3%,-4.0%,-3.1,16.4µM*,4.11µM*
CC(C)(C)OC(=O)NCc1ccc(CNC(=O)c2[nH]cnc2C(=O)N[C@@H](Cc2ccccc2)C(=O)OCc2ccccc2)cc1,-5.5%,-26.5%,3.8,?,23.1µM*
OC(CN1CCCCC1)c1cc(-c2ccccc2)on1 (stereo unspecified),nt,nt,nt,13.1%,-4.2%
O=C(C1=C[C@H](C2CCCCC2)C[C@H](OCc2ccc(CO)cc2)O1)N1CCN(Cc2ccc3c(c2)OCO3)CC1,?,?,-70.2*,?,?
CCOc1ccc(-c2nnc(N3CCCCC3)c3ccccc23)cc1,?,?,?,23.1µM*,16.4µM*
O=C(Nc1ccc(N2CCN(C(=O)c3ccccc3)CC2)cc1)c1cccs1,-8.5%,-4.7%,-58.6*,18.4µM*,20.6µM*
O=C(CC1(O)C(=O)N(CCc2ccccc2)c2ccccc21)c1ccco1 (stereo unspecified),18.3%,23.1%,15.0,5.8µM*,2.91µM*
CCOC(=O)c1cnc2c(ccc3ccccc32)c1NCCN(C)C,-5.8%,-20.0%,-58.1*,?,?
CCOC(=O)c1cc(-c2ccccc2)n(CC(=O)NCc2ccc(C)cc2)c1C,nt,nt,nt,?,8.2µM*
CC1(C(=O)Nc2cnc3ccccc3c2)CCN1Cc1ccc2c(c1)OCCO2 (stereo unspecified),1.0%,13.4%,0.0,?,?
CC(=O)c1ccc(N2CCN(C(=O)C3CCN(S(=O)(=O)c4ccc(Br)s4)CC3)CC2)cc1,nt,nt,nt,?,16.4µM*
Cc1ccc2c(c1)N(CC(=O)OCC(=O)NCc1ccccc1)C(=O)CO2,2.8%,1.1%,3.9,-10.3%,-5.0%
CCOC(=O)Cc1csc(NC(=O)CSc2ncnc3c2cnn3-c2ccc(OC)cc2)n1,-2.2%,4.2%,1.9,?,14.6µM*
COc1cccc(C(C(=O)NCc2ccccc2)N2CCN(C(=O)C3CCCO3)CC2)c1OC (stereo unspecified),17.3%,-1.8%,-20.8,4.2%,-8.8%
CCn1ncc(NC(=S)NCCc2ccccc2)c1C(N)=O,-0.4%,8.9%,43.3,-2.2%,-11.6%
